NALP1 inh = inhibitors of NALP1 inflammasome in yeast; S. cerevisiae NALP1/ASC/caspase-1 growth, X-gal OD620, 72 h; inhibition, % at 10 µM; 280,000 compounds, 0.61% hits; AID 2071; in the data active = inhibition mostly above about 24%, no sharp cut-off; inactive = mostly below about 32%
TIM10 inh = inhibits growth of TIM10 yeast strain; 330,000 compounds, 1.4% hits; S. cerevisiae TIM10 strain growth, BacTiter-Glo luminescence, 24 h; inhibition, % at 10 µM;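 active = inhibition of 40% or more at the single tested concentration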;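 also: wild-type TIM10 isogenic control strain grown at permissive 25 °C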
tim10-1 inh = tim10-1 yeast growth inhibition; inhibition, % at 20 µM; S. cerevisiae tim10-1 ts strain growth, BacTiter-Glo, 24 h; AID 463190; 330,000 compounds, 2.2% hits;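 active = inhibition of at least 40%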;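 also: mutant grown at 25 °C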
tim23-1 inh = tim23-1 yeast growth inhibition. AID 463212. 330,000 compounds, 1.3% hits. inhibition, % at 20 µM. S. cerevisiae tim23-1 growth, BacTiter-Glo luminescence, 24 h;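 active = growth inhibition of the mutant yeast at or above 50%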;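 also: temperature-sensitive mutant grown at 25 °C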
V-ATPase pH = alters yeast V-ATPase proton transport; S. cerevisiae, pHLuorin cytosolic pH fluorescence; response, % at 10 µM; 350,000 compounds, 0.37% hits; AID 504577; in the data active = response mostly above about 7.3%, no sharp cut-off; inactive = mostly below about 5.4%; also: actives read high
NLRP3 yeast inh = NALP3 inhibition in yeast; 330,000 compounds, 0.39% hits; inhibition, % at 10 µM; Yeast reconstituted NLRP3/ASC/caspase-1, beta-gal luminescence, 24 h;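 active = inhibition of 50% or more; inactive = inhibition below 50%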
tim10-1 confirm = confirmation of tim10-1 mutant yeast growth inhibitors; S. cerevisiae tim10-1 ts strain growth, BacTiter-Glo, 24 h; shares compounds with tim10-1 inh; 7,400 compounds, 56% hits; inhibition, % at 20 µM;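 active = inhibition of yeast growth at or above a set limit in either of two repeat tests at 20 µM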;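 also: tim10-1 mutant grown at permissive 25 °C to find synthetic lethal compounds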
Each line names hits and unclear results; the compound was inactive in the other large screens (follow-up assays come after a bar, where shown). Rows were chosen to be rich in hits. Some 4.2% of all compounds tested hit in one or more screens of this group.

Cc1ccc(Cc2nc(-c3ccccn3)no2)cc1	none
OCCN1CCN(CCCN2c3ccccc3Sc3ccc(C(F)(F)F)cc32)CC1	tim10-1 inh 42 | tim10-1 confirm 30
O=C(c1ccc(Cn2ccc([N+](=O)[O-])n2)cc1)N1CCN(Cc2ccccc2)CC1	none
O=C1CC(SCc2nc3ccccc3[nH]2)C(=O)N1c1cccc(Cl)c1 (stereo unspecified)	tim10-1 inh 40.4 | tim10-1 confirm 35.2
CC(C)c1ccc(NC(=S)N2CCN(S(=O)(=O)c3ccccc3)CC2)cc1	tim10-1 inh 41.3 | tim10-1 confirm inactive
COc1ccc(C(=O)CSc2nnc(CNc3ccc(C)cc3C)n2Cc2ccco2)cc1	tim10-1 inh 40 | tim10-1 confirm inactive
N=c1oc2cc(O)ccc2cc1C(=O)Nc1ccc(Cl)cc1	tim10-1 inh 44 | tim10-1 confirm inactive
CSc1nc2ccc(S(=O)(=O)N3CCOCC3)cc2s1	none
C=C1CCC[C@]2(C)C[C@H]3OC(=O)C(CN4CCCCC4CO)[C@H]3CC12 (stereo partly specified)	tim10-1 inh 48 | tim10-1 confirm 37
Cc1cc(N2C3CCC2CC(O)(c2ccc(F)cc2)C3)nc(-c2ccccc2)n1 (stereo unspecified)	tim10-1 inh 48 | tim10-1 confirm 37
CC(=O)Nc1cccc(Oc2ncnc3scc(-c4ccc(C)cc4)c23)c1	tim10-1 inh 42 | tim10-1 confirm 29
CCOP(=O)(OCC)C(Nc1cccc([N+](=O)[O-])c1)c1ccccc1 (stereo unspecified)	none
CC1(C)CC(=O)c2sc(NC(=O)CCS(=O)(=O)c3ccccc3)nc2C1	tim10-1 inh 46 | tim10-1 confirm 37
OCCc1ccc(-c2ccc(Cl)cc2)o1	tim10-1 inh 43 | tim10-1 confirm inactive
Oc1ccc(/C=N/NC(=S)N/N=C/c2ccc(O)cc2)cc1	tim10-1 inh 41 | tim10-1 confirm inactive
CCOc1ccc(S(=O)(=O)Nc2ccccc2C(=O)N(C)C2CCN(C)CC2)cc1	none (no result: NALP1 inh)
CCOc1cc(/C=N\NC(=O)c2ccc(NC(=O)C(C)(C)C)cc2)ccc1OC(=O)c1ccc(OC)cc1	none
Cc1c(N=C2N=C(NC(=O)c3cccs3)c3ccccc32)c(=O)n(-c2ccccc2)n1C	none
CC(C)C(C(=O)N1CCN(Cc2ccccc2)CC1)c1ccccc1 (stereo unspecified)	tim10-1 inh 50 | tim10-1 confirm 35
Cc1cc(C)nc(NC(=S)Nc2cccc(F)c2)c1	tim10-1 inh 40 | tim10-1 confirm inactive
CN(C)S(=O)(=O)CC12CCC(CC1=O)C2(C)C (stereo unspecified)	none
O=C(CCNc1ccc(F)cc1)c1cccc([N+](=O)[O-])c1	tim10-1 inh 40 | tim10-1 confirm 43
COc1ccc(C=Nc2ccc3[nH]ncc3c2)c(O)c1	none
O=C(/C=C/c1ccccc1[N+](=O)[O-])NCCN1C(=O)S/C(=C\c2ccc(F)cc2)C1=O	none
CCN(CC)c1ncn(Cc2c(Cl)cccc2Cl)c2ncnc1-2	tim10-1 inh 42 | tim10-1 confirm 36
CCc1ccc2nc(N(CCCN(C)C)C(=O)c3ccc(S(=O)(=O)N4CCc5ccccc5C4)cc3)sc2c1	none
CCOC(=O)c1ccc(NC(=O)CSc2nnc(-c3cccs3)n2C)cc1	none
Cc1ccc2nc(SCC(=O)Nc3cc(C(C)(C)C)nn3-c3ccccc3)[nH]c2c1	tim10-1 inh 44 | tim10-1 confirm inactive
O=C(c1ccccc1)N1CCSc2sccc2C1=O	none (no result: TIM10 inh, tim10-1 inh, tim23-1 inh, NLRP3 yeast inh)
CC1(C)Cc2ccccc2-c2n[nH]c(=S)n21	tim10-1 inh 56 | tim10-1 confirm inactive
CSc1ccc(-c2nc3cnccn3c2Nc2ccc3c(c2)OCO3)cc1	tim10-1 inh 45.7 | tim10-1 confirm 42.8
S=c1[nH]nc(Cc2ccccc2)n1-c1ccccc1	none
Cc1cc(C)n2ncc(C(=O)NCc3ccccc3)c2n1	none
CSc1ccc(C(=O)C2CCCN(C(=O)c3ccsc3)C2)cc1 (stereo unspecified)	none
O=C(CNC(=O)C1CCCCC1)Nc1ccccc1	none
COc1cccc(OC)c1C(=O)Nc1cccc(C(C)=O)c1	none
COCOCCn1cc(CN2CCS(=O)(=O)N(Cc3ccc(-c4ccc(OC)c(OC)c4)cc3)C(CC(C)C)C2=O)nn1 (stereo unspecified)	none (no result: NALP1 inh, TIM10 inh, tim10-1 inh, tim23-1 inh, NLRP3 yeast inh)
COC(=O)Cc1ccc(NC(=S)NCc2ccccc2OC)cc1	none
CC1(C(=O)OCC(=O)Nc2ccc(C(N)=O)cc2)CC1(Cl)Cl (stereo unspecified)	none
CN(C)C(=O)CSc1nnc(-c2cc(-c3cccs3)nc3ccccc23)o1	tim10-1 inh 40.4 | tim10-1 confirm 38.2
CCn1c(SCC(=O)Nc2ccc(C(C)=O)cc2)nc2c([nH]c3ccccc32)c1=O	none
CC1CCN(S(=O)(=O)c2ccc3c(c2)N(CC(=O)NCCCN2CCCC(C)C2)C(=O)CO3)CC1 (stereo unspecified)	none
CN1CCN(C(=S)NC(=O)/C=C/c2cccc3ccccc23)CC1	tim10-1 inh 51 (no result: NALP1 inh) | tim10-1 confirm inactive
CCOC(=O)C1=C(N)Oc2cc(O)ccc2C1c1cccc(Cl)c1 (stereo unspecified)	none
S=C(Nc1ccccc1Cl)N(Cc1ccccc1)Cc1ccccn1	tim10-1 inh 47 | tim10-1 confirm inactive
O=C(Nc1cccc(-n2cnnn2)c1)c1ccccc1Br	none
OCCN1CCN(CC/C=C2/c3ccccc3CSc3ccccc32)CC1	none (no result: NALP1 inh)
CCNC(=S)Nc1ccc(N(c2ccccc2)C(C)C)cc1	tim10-1 inh 42 | tim10-1 confirm inactive
CCOC(=O)/C=C/C(=O)N1CCc2ccccc21	tim10-1 inh 47.4 | tim10-1 confirm 40.2
O=[N+]([O-])c1cccc(CNCc2ccccc2)c1	none
Cc1ccc(-c2cnc(C3CC3)o2)cc1S(=O)(=O)Nc1ccccc1	tim10-1 inh 41 | tim10-1 confirm inactive
O=C(Nc1ccc(Cl)cc1)[C@@H]1[C@@H]2C(=O)N(c3ccc(Cl)cc3Cl)C(=O)[C@@H]2[C@H]2C=CC=NN21	tim10-1 inh 45 (no result: V-ATPase pH) | tim10-1 confirm inactive
CCn1c2ccccc2c2nc3ccccc3nc21	tim10-1 inh 43 | tim10-1 confirm 35
N=C1S/C(=C\c2cccc3ccccc23)C(=O)N1c1ccc(F)cc1	none
CC1(C)Cc2c(C#N)c(N3CCN(C(=O)c4ccccc4)CC3)nc(-c3ccco3)c2CS1	tim10-1 inh 44 | tim10-1 confirm 33
O=C1C(=C(O)c2ccccc2)C(=O)c2ccccc21	none
CC1CCN(S(=O)(=O)c2ccc(C(=O)Nc3ccccc3-c3nc4ccccc4[nH]3)cc2)CC1	none
Cc1nn(C(C)C(=O)NC2CCC(C)CC2)c(=O)c2nn(-c3ccccc3)c(C)c12 (stereo unspecified)	tim10-1 inh 41 | tim10-1 confirm inactive

Source: PubChem (several laboratories)
